The structures appear in SMILES notation. Inconclusive results are not listed. Values without a mark were called inactive. Active and inactive are the calls of the source. The call rests on the fitted dose curve; in most records, active means well fitted inhibition curve with a large enough effect; inconclusive means small, poorly fitted or top-dose-only effect; inactive means flat fitted curve, though single readings scatter.

From PubChem BioAssay (NCATS) come the findings set out here.
Potency means the concentration at half of the fitted maximal effect.

The subject of the test is CP247. The test can be described thus: qHTS profiling for inhibitors of Plasmodium falciparum proliferation (AID 504749). Further: nearly all actives have a fitted effect of over 60% in size.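 On activity, negative = inhibition: 0% = DMSO vehicle and full inhibition = artemisinin control.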 Particulars: P. falciparum in erythrocytes, SYBR Green DNA, 72 h; series mostly up to 28.7 µM; activity, negative = inhibition: at the top concentration. In outline: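 Parasite proliferation within erythrocytes, 72 h exposure. Endpoint: SYBR Green I fluorescence after overnight lysis at room temperature. Controls: 0.29 uM artemisinin, DMSO.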
On to `CN1CCN(C2=Nc3ccccc3Sc3ccc(Cl)cc32)CC1`, for which the “activity, negative = inhibition” value is -23.8%.
Take `CN1CCN(c2cc3c(cc2F)c(=O)c(C(=O)O)cn3-c2ccc(F)cc2)CC1`: the “activity, negative = inhibition” value was -15.2%.
On the same count and under the same terms, for `NCc1ccccc1Sc1ccccc1CO` the value was -11.9%.
As to `O=C(c1ccc(F)cc1)C1CCN(CCn2c(=S)[nH]c3ccccc3c2=O)CC1`, the Potency is 4.47 µM (active).
For the compound `NC1CCN(c2nc3c(cc2F)c(=O)c(C(=O)O)cn3-c2ccc(F)cc2F)C1` (stereo not given), the “activity, negative = inhibition” value was -28.1%.
Take `CN1CCN(c2c(F)cc3c(=O)c(C(=O)O)cn4c3c2SCC4)CC1`: the “activity, negative = inhibition” value is -12.4%.
Turning to `COc1ccc(C(=O)c2ccccc2O)c(O)c1`, the “activity, negative = inhibition” value is 7.6% [at 12.8 µM].
On to `CCc1ccc(C(=O)C(C)CN2CCCCC2)cc1` (stereo not given), for which the “activity, negative = inhibition” value is 7.37%.
For `CCCN(CCc1cccs1)[C@H]1CCc2c(O)cccc2C1`, the Potency was 8.91 µM (active).
On to `Oc1c(Cl)cc(Cl)c(Cl)c1Cc1c(O)c(Cl)cc(Cl)c1Cl`, for which the Potency was 8.91 µM (active).
As to `C#C[C@]1(O)CC[C@H]2[C@@H]3CCC4=CC(=O)CC[C@@H]4[C@H]3CC[C@@]21CC`, the “activity, negative = inhibition” value is -23.4%.
As to `NC(N)=NN=C(/C=C/c1ccc([N+](=O)[O-])o1)/C=C/c1ccc([N+](=O)[O-])o1`, the Potency was 7.08 µM (active).
On to `FC1(F)C(F)(F)C(F)(F)C2(F)C(F)(F)C(F)(F)C(F)(F)C(F)(F)C2(F)C1(F)F` (stereo not given), for which the “activity, negative = inhibition” value is 14.3%.
Still for that read-out and setting: for `CC(C)[N+](C)(C)CC(O)COc1cccc2ccccc12` (stereo not given) the value was -28.6%.
The same measure, in the same setting: for `CCCc1ncc(C[n+]2ccccc2C)c(N)n1` the value was 13.9% [at 12.8 µM]; for `O=C(O)C1(C(=O)O)CCC1.[NH2-].[NH2-].[Pt+2]`, 1.29%; for `Cc1cc(CC(=O)O)c(C)n1-c1ccc(Cl)cc1`, -5%.
For the compound `O=C(Oc1cccc2cccnc12)c1ccccc1`, the “activity, negative = inhibition” value was 2.94%.
Still for that read-out and setting: for `O=C(O)CCc1nc2ccccc2[nH]1` the value was -109%.
Turning to `CN(C)C(=O)Nc1ccc(Cl)c(Cl)c1`, the Potency was 4.47 µM (active).
Turning to `C[N+]1(C)CCC(=C(c2ccccc2)c2ccccc2)CC1`, the “activity, negative = inhibition” value was -28.5% [at 12.8 µM].
With `Cc1ccc(O)c([C@H](CCN(C(C)C)C(C)C)c2ccccc2)c1`, the Potency was 6.31 µM (active).
For the compound `O=C(O)c1ccc(S(=O)(=O)N(Cl)Cl)cc1`, the “activity, negative = inhibition” value was 10.5%.
On the same count and under the same terms, for `CN(C)CCC[C@@]1(c2ccc(F)cc2)OCc2cc(C#N)ccc21` the value was -16.3%.
For the compound `Cc1ccc2c(Br)cc(Br)c(O)c2n1`, the Potency was 11.2 µM (active).
As for `N=C(N)N1CCc2ccccc2C1`, the “activity, negative = inhibition” value is -5.31%.
Same read-out and setting: for `O=[N+]([O-])c1cccc(S(=O)(=O)NCCNS(=O)(=O)c2cccc([N+](=O)[O-])c2)c1` the value was -21%; for `COc1ccc(C(=O)c2ccccc2)c(O)c1`, -26.1%.
For `COc1cc(C(=O)N2CCCCCCC2)cc(OC)c1OC`, the “activity, negative = inhibition” value was 7.62%.
Consider `Cc1cccc(C)c1NC(=O)c1ccccc1C(=O)O`, for which the “activity, negative = inhibition” value is 9.12%.
The same measure, in the same setting: for `CC(=O)NCCCCCC(=O)O` the value was 4.13%.
On to `Cc1ncc(CO)c(C=O)c1O`, for which the “activity, negative = inhibition” value was 5.51%.
For the compound `O=C1C(=O)c2ccccc2C(O)=C1C1CCC(c2ccc(Cl)cc2)CC1` (stereo not given), the Potency is 0.0022 µM (active).
As for `Cc1cccc(C)c1NC(=O)CN1CCCC1`, the “activity, negative = inhibition” value is 4.81%.
`CCOC(=O)c1c(N)sc2c1CCN(Cc1ccccc1)C2`: the Potency is 3.98 µM (active).
The same measure, in the same setting: for `CC(C)NCC(O)c1ccc2ccccc2c1` (stereo not given) the value was 7.94 µM (active).
On to `NC(N)=NCc1cccc(I)c1`, for which the “activity, negative = inhibition” value is -3.37%.
Still for that read-out and setting: for `COc1cc(O)c(C(=O)c2ccccc2)cc1S(=O)(=O)O` the value was 1.64%.
For the compound `CC(C)(C)CC(C)(C)c1ccc(O)c(-n2nc3ccccc3n2)c1`, the Potency is 11.2 µM (active).
The same measure, in the same setting: for `Oc1ccc(Cl)cc1Cc1cc(Cl)ccc1O` the value was 11.2 µM (active).
